About 79,000 compounds went through this panel and 15% of them were active in at least one assay; those are over-represented in the sample as a whole. Unmarked numbers belong to inactive results. Active and inactive are the calls of the source. No stated cut-off is given here; in the data, active means growth inhibition above about 70%; inactive means the rest.

The nature of assay [1]: NCI Yeast Anticancer Drug Screen. Data for the rad50 strain (AID 155).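 Further: 0% = growth of vehicle-only cultures of the same strain.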 The conditions noted are these: S. cerevisiae rad50 strain growth inhibition, stronger effect = higher value. An outline of the steps: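 Readout: growth inhibition relative to vehicle-treated cultures. Compound exposure was carried out in a genetically defined yeast strain deficient in DNA damage repair.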
A short description of assay [2]: NCI Yeast Anticancer Drug Screen. Data for the mec2-1 strain (AID 157). The conditions noted are these: S. cerevisiae mec2-1 strain, stronger effect = higher value. An outline of the steps: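 Readout is yeast growth inhibition, normalised to vehicle-treated controls, in the mec2-1 strain exposed to compound.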
Assay [3] can be described thus: NCI Yeast Anticancer Drug Screen. Data for the sgs1 mgt1 strain (AID 161).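 Further: 0% = growth of cultures given vehicle only.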 The conditions noted are these: S. cerevisiae sgs1 mgt1 strain, stronger effect = higher value. Summed up:
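Compounds are added to genetically altered yeast, and growth is compared with cultures given vehicle alone to give percent inhibition.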

Assay [4] is described as follows: NCI Yeast Anticancer Drug Screen. Data for the cln2 rad14 strain (AID 165).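 Further: 0% = growth equal to vehicle treated cultures.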 The settings on record: S. cerevisiae cln2 rad14 strain, stronger effect = higher value. Summed up: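 Relative to vehicle controls, growth inhibition of compound-treated cln2 rad14 yeast was recorded.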
The nature of assay [5]: NCI Yeast Anticancer Drug Screen. Data for the bub3 strain (AID 167). The conditions noted are these: S. cerevisiae bub3 mutant strain, stronger effect = higher value. An outline of the steps: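 Readout: yeast growth inhibition, expressed relative to vehicle-only wells. The test organism is a mutant strain from a panel with lesions in DNA repair or checkpoint genes.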
Assay [6] can be described thus: NCI Yeast Anticancer Drug Screen. Data for the mlh1 rad18 strain (AID 175). The settings on record: S. cerevisiae mlh1 rad18 strain growth inhibition, stronger effect = higher value. Summed up: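 Test agents were incubated with a yeast strain of defined genotype (DNA damage repair defect). Inhibition of growth was derived by comparison with vehicle-exposed cultures.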
Where [7] appears, read: at 5.0 µM (retest, dose inferred, filed as 0.5).
The mark [8] stands for this setting: at 50.0 µM (retest, dose inferred, filed as 5.0).

Consider `Cc1ccc(C(=O)C(CN(C)C)CN(C)C)cc1C`, for which the growth inhibition in assay [1] (setting [7]) was 29%; in assay [1] (setting [8]) it was 83% (active); in assay [1] (at 50.0 µM), 87.6% (active); in assay [2] (setting [7]), 12%; in assay [2] (setting [8]), 90% (active); in assay [2] (at 50.0 µM), 90.2% (active). Besides, the growth inhibition is 9% in assay [3] (setting [7]); 88% (active) in assay [3] (setting [8]); 90.1% (active) in assay [3] (at 50.0 µM); 24% in assay [4] (setting [7]); 51% in assay [4] (setting [8]); 58.1% in assay [4] (at 50.0 µM). The growth inhibition was 20% in assay [5] (setting [7]); 94% (active) in assay [5] (setting [8]); 87.5% (active) in assay [5] (at 50.0 µM); 14% in assay [6] (setting [7]); 91% (active) in assay [6] (setting [8]); 87.8% (active) in assay [6] (at 50.0 µM).
As for `CCCCCC(C)NCC(O)Cc1ccc(OCCCC)cc1` (stereo not given), the growth inhibition in assay [1] (setting [7]) is 22%; in assay [1] (setting [8]), 100% (active); in assay [1] (at 50.0 µM), 99.5% (active); in assay [2] (setting [7]) it was 29%; in assay [2] (setting [8]) it was 99% (active); in assay [2] (at 50.0 µM) it was 99.3% (active). The growth inhibition was 37% in assay [3] (setting [7]); 100% (active) in assay [3] (setting [8]); 99.3% (active) in assay [3] (at 50.0 µM); 34% in assay [4] (setting [7]); 100% (active) in assay [4] (setting [8]); 98.9% (active) in assay [4] (at 50.0 µM). Further, the growth inhibition in assay [5] (setting [7]) was 42%; in assay [5] (setting [8]), 100% (active); in assay [5] (at 50.0 µM), 99.5% (active); in assay [6] (setting [7]) it was 20%; in assay [6] (setting [8]) it was 100% (active); in assay [6] (at 50.0 µM), 99.7% (active).
As for `CCCCCCCCCCN(CCCCCCCCCC)C(=O)COc1c2cc(C(C)(C)C)cc1Cc1cc(C(C)(C)C)cc(c1OCC(=O)N(CCCCCCCCCC)CCCCCCCCCC)Cc1cc(C(C)(C)C)cc(c1OCC(=O)N(CCCCCCCCCC)CCCCCCCCCC)Cc1cc(C(C)(C)C)cc(c1OCC(=O)N(CCCCCCCCCC)CCCCCCCCCC)C2`, the growth inhibition in assay [1] (setting [7]) was 98% (active); in assay [1] (setting [8]), 92% (active); in assay [1] (at 50.0 µM), 85.8% (active); in assay [2] (setting [7]), 98% (active); in assay [2] (setting [8]) it was 95% (active); in assay [2] (at 50.0 µM), 89.3% (active). Also, the growth inhibition is 99% (active) in assay [3] (setting [7]); 95% (active) in assay [3] (setting [8]); 89% (active) in assay [3] (at 50.0 µM); 98% (active) in assay [4] (setting [7]); 94% (active) in assay [4] (setting [8]); 87.3% (active) in assay [4] (at 50.0 µM). For the same molecule, the growth inhibition in assay [5] (setting [7]) is 99% (active); in assay [5] (setting [8]), 94% (active); in assay [5] (at 50.0 µM), 87.8% (active); in assay [6] (setting [7]), 97% (active); in assay [6] (setting [8]), 92% (active); in assay [6] (at 50.0 µM), 84.8% (active).
On to `CC(C)COC(=O)c1ccc(N=Cc2ccc(C=Nc3ccc(C(=O)OCC(C)C)cc3)cc2)cc1`, for which the growth inhibition in assay [1] (setting [7]) is 25%; in assay [1] (setting [8]), 25%; in assay [1] (at 50.0 µM), 31.6%; in assay [2] (setting [7]) it was 16%; in assay [2] (setting [8]), 16%; in assay [2] (at 50.0 µM), -34.1%. Moreover, the growth inhibition in assay [3] (setting [7]) was 14%; in assay [3] (setting [8]), 14%; in assay [3] (at 50.0 µM), -10.2%; in assay [4] (setting [7]) it was 7%; in assay [4] (setting [8]), 7%; in assay [4] (at 50.0 µM), 1.75%. Also, the growth inhibition in assay [5] (setting [7]) is 9%; in assay [5] (setting [8]), 9%; in assay [5] (at 50.0 µM), -20.8%; in assay [6] (setting [7]), -1%; in assay [6] (setting [8]) it was -1%; in assay [6] (at 50.0 µM), -12.3%.
In the case of `CC1=C(C)C(N2CCOCC2)CS(=O)(=O)O1` (stereo not given), the growth inhibition in assay [1] (setting [7]) is 4%; in assay [1] (setting [8]) it was 0%; in assay [1] (at 50.0 µM) it was 6.15%; in assay [2] (setting [7]), 1%; in assay [2] (setting [8]), -3%; in assay [2] (at 50.0 µM), -14.4%. For the same molecule, the growth inhibition is 5% in assay [3] (setting [7]); 0% in assay [3] (setting [8]); -2.3% in assay [3] (at 50.0 µM); 3% in assay [4] (setting [7]); -1% in assay [4] (setting [8]); 16.4% in assay [4] (at 50.0 µM). The growth inhibition in assay [5] (setting [7]) was -2%; in assay [5] (setting [8]), -1%; in assay [5] (at 50.0 µM) it was 1.35%; in assay [6] (setting [7]), 19%; in assay [6] (setting [8]), 17%; in assay [6] (at 50.0 µM) it was -3.95%.

The record behind these values is PubChem BioAssay (NCI).
